# Measurements taken from PMC5540273 (PLoS ONE, 2017).
# Tested on: TRPM6
# Settings: concentration: 1 μM, replicates: in singlicate; n = 1
# 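Also: KINOMEscan kinase panel screen.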
row,Structure (SMILES),%Inh [%]
1,CCn1c(-c2nonc2N)nc2c(-c3ccccc3)ncc(OCCCN)c21.O=C(O)C(F)(F)F.O=C(O)C(F)(F)F [GSK260205],19
2,Cc1ccc(-c2ccc3occ(-c4ccc(S(C)=O)cc4)c3c2)nn1 (stereo not shown),0
3,Cn1cc(-c2ccc3c(c2)CCN3C(=O)Cc2cc(F)cc(F)c2F)c2c(N)ncnc21 [GSK2634140],8
4,COc1ccc(C)c(Nc2ccnc(Nc3ccc(-c4cnc[nH]4)cc3)n2)c1.Cl [GW784041],0
5,c1ccc(Oc2ccc(Nc3ccnc4cc(-c5ccc(CN6CCCCC6)o5)ccc34)cc2)nc1 [GW567143],42
6,CN(c1ccc(F)c(NC(=O)c2cccc(OC(C)(C)C#N)c2Cl)c1)c1ccc2nc(NC(=O)C3CC3)sc2n1,9
7,COc1cc(Nc2nccc(N3CCC(NS(=O)(=O)c4ccc(NC(C)=O)cc4)CC3)n2)cc(OC)c1OC [GSK1379825],0
8,Cc1ccc(C)c(NC(=O)Nc2ccc(C)c(-c3ccc(C(=O)Nc4ccncc4)cc3)c2)c1 [GSK1398473],2
9,CCNc1nccc(-c2c(-c3ccc(F)cc3)ncn2C2CCN(C)CC2)n1,0
10,Cc1ccc(NC(=O)c2cccc(N3CCCCC3)c2)cc1-c1ccc(C(=O)NCC2CC2)cc1 [GSK1917008],23
11,Cl.Cl.NCC(NC(=O)c1cc(-c2cccnc2)c(-c2ccnc3[nH]ccc23)s1)c1ccccc1 (stereo not shown) [GSK1323434],34
12,COc1cccc(-c2nc(-c3ccccc3)[nH]c2-c2ccncc2)c1 [SB-610250],10
13,Cn1cc(-c2cnc(N)c3c(-c4ccc5c(c4)CCN5C(=O)Cc4ccccc4)csc23)cn1 [GSK2593074],15
14,CN(C)CCNS(=O)(=O)c1ccc(-c2ccnc3[nH]ccc23)cc1 [GSK977620],0
15,O=C(Nc1n[nH]c2nc(-c3cccc(O)c3)ccc12)C1CC1 [SB-711805],3
16,Nc1cccc(-c2ccc3c(N)n[nH]c3c2)c1 [GSK2193613],0
17,Cl.O=C(Nc1ccc(Oc2ccc3[nH]c(NC(=O)c4ccco4)nc3c2)cc1)Nc1cc(C(F)(F)F)ccc1F [GW683134],1
18,COc1cccc2c(-c3ccncc3)c(-c3ccc(F)cc3)nn12 [GW468513],9
19,COc1cc(Nc2ccnc3cc(-c4ccncc4)ccc23)cc(OC)c1OC.Cl [GW494610],16

row,Structure (SMILES),%Inh [%]
1,O=C(O)C(F)(F)F.O=c1[nH]ccc2nc(N[C@@H]3CCNC3)nc(Nc3ccc4c(c3)S(=O)(=O)CC4)c12 [GSK2181306],38
2,Cl.N#CCc1ccc(Nc2nccc(Nc3ccc(Oc4ccccc4)cc3)n2)cc1 [GW639905],29
3,Cc1ccc(O)cc1Nc1ccnc2cc(-c3ccc(CN4CCCCC4)o3)ccc12 [GW557777],0
4,Cl.Cl.NC(CNC(=O)c1cc(Br)c(-c2ccnc3[nH]ccc23)s1)c1ccccc1 (stereo not shown) [GSK1322949],0
5,CN(c1ccc2c(c1)nc(NCc1ccccc1)n2C)c1ccnc(Nc2ccc(CS(C)(=O)=O)cc2)n1.Cl [GW811603],0
6,Cc1ccc(O)cc1Nc1ccnc2ccc(C(C)(C)C)cc12 [GW856805],21
7,COC(=O)Nc1nc2ccc(Oc3ccc(NC(=O)Nc4cc(C(F)(F)F)ccc4F)cc3)cc2[nH]1.Cl [GW654607],26
8,Cn1cc(-c2ccc3c(c2)CCN3C(=O)Cc2cc(F)cc(C(F)(F)F)c2)c2c(N)ncnc21 [GSK2635225],36
9,COc1cccc(CC(=O)N2CCc3cc(-c4cn(C)c5ncnc(N)c45)ccc32)c1 [GSK2608899],0
10,N#Cc1cnc2cc(-c3cnc(CNCCN4CCOCC4)s3)ccc2c1Nc1ccc(Oc2ccccc2)cc1 [GW664114],48
11,O=C(Nc1n[nH]c2cc(-c3cccs3)ccc12)C1CC1 [SB-731284],39
12,CN(C)CCOc1ccc(-c2cc(-c3ccc(Cl)c(O)c3)c(-c3ccncc3)[nH]2)cc1.Cl.Cl [SB-684387],36
13,Cc1cccc(Nc2nc(NCCN)ncc2C(N)=O)c1 [GSK1292139],44
14,COC(=O)Nc1nc2cc(Oc3ccc(NC(=O)Nc4cccc(SC)c4)cc3)ccc2[nH]1.Cl [GW697999],0
15,Nc1ncnc2scc(-c3ccc(NC(=O)Cc4cc(F)ccc4F)cc3)c12.O=C(O)C(F)(F)F [SB-731254-M],31
16,CC(C)c1nc(-c2ccc(F)c(NS(=O)(=O)c3c(F)cccc3F)c2)c(-c2ccnc(Nc3ccc(N4CCOCC4)nc3)n2)s1 [GSK1804250],7
17,NCCC(NC(=O)c1cc(Br)c(-c2ccnc3[nH]ccc23)s1)c1ccccc1.O=C(O)C(F)(F)F.O=C(O)C(F)(F)F (stereo not shown) [GSK1307810],0
18,COc1ccc(NC(=O)c2ccoc2)cc1-c1ccc(C(=O)NCC2CC2)cc1 [GW810437],0
